# Measurements: PubChem BioAssay (NCATS)
# Results filed as inconclusive are left out. Activity calls are given as the source filed them. Calls follow the shape of the dose curve; as a rule, active = well fitted inhibition curve with a large enough effect; inconclusive = small, poorly fitted or top-dose-only effect; inactive = flat fitted curve, though single readings scatter.
# Test system: MKL-1
# Experiment: qHTS assay to identify novel small-molecules to repurpose for Merkel cell carcinoma treatment (AID 1296009); also: nearly all actives have a fitted effect of over 60% in size
# Conditions: MCC and control cell lines, CellTiter-Glo viability, 72 h; series mostly up to 46 µM; activity change, negative = cytotoxicity: at the top concentration
# Description: MCC is a rare and aggressive neuroendocrine skin cancer with limited treatment options. Approximately 80% of MCCs have the Merkel cell polyomavirus (MCPyV) DNA integrated into the host genome (virus-positive: VP-MCC) and viral oncogenes drive oncogenesis. The remaining MCCs are virus-negative (VN-MCC) and are caused by UV mutagenesis. To identify novel treatments for VP-MCC and/or VN-MCC we screened three VP-MCC cell lines (WAGA, MKL-1, MKL-2), three VN-MCC cell lines (MCC-13, MCC-26, UISO), and four immortalized, non-transformed control cell lines (HaCaT, HEK293T, CRL7250, NIH-3T3) against ~2,400 compounds in the NCGC Pharmaceutical Collection (NPC) and ~1,900 compounds in the Mechanism Interrogation PlatE (MiPE). Using cell viability as a readout (CellTiter-Glo assay) we found both overlapping and distinct drugs that can be repurposed for the treatment of VP-MCC and VN-MCC.
# A high-throughput screen was conducted in 1536-well white flat bottom plates (Corning) on a Kalypsys robotic system. Cell lines WAGA, MKL-1, MKL-2, MCC-13, MCC-26, UISO, HaCaT, HEK293T, CRL7250, and NIH-3T3 were screened against 2 small molecule annotated drug libraries NPC and MIPE in dose response (8 and 11 pt. respectively) measuring cell viability after 72 hours of incubation. […] A 1,536 pintool (Kalypsys) was used to transfer 23 nL of compound in DMSO to the 1,536-well assay plates. After 72 hr incubation at 37 degree celsius, 2.5 uL of CellTiter-Glo (Promega) was dispensed into each well using a BiorapTR. Plates were incubated at room temperature for 10 min, transferred to a ViewLux (PerkinElmer) and the luminescence was recorded using an exposure time of 2 seconds. Relative luminescence units (RLUs) were normalized to in-plate controls (no cells as a positive (cytotoxicity) control, DMSO as negative control) and the normalized data was processed using NCATS in-house software.
# % is scaled to controls: 0 for no effect and ±100 for the full control effect.
SMILES,"activity change, negative = cytotoxicity",Potency
c1ccc2c(c1)CCCC2C1=NCCN1 (stereo not given),6.87% (inactive),
Cc1ccc(Cl)c(Nc2ccccc2C(=O)O)c1Cl,0.528% (inactive),
NC(N)=N/N=C/c1c(Cl)cccc1Cl,0.533% (inactive),
CCCCNc1ccc(C(=O)OCCN(C)C)cc1,3.4% (inactive),
O=C(O)CP(=O)(O)O,3.31% (inactive),
NC(=O)c1ncn([C@@H]2O[C@H](CO)[C@@H](O)[C@H]2O)c1O,14% (inactive),
C[N+](C)(C)CCOC(=O)CCC(=O)OCC[N+](C)(C)C,15.1% (inactive),
C=CCc1ccccc1OCC(O)CNC(C)C (stereo not given),-8.68% (inactive),
C[C@]12CCC(=O)C=C1CC[C@@H]1[C@@H]2C(=O)C[C@@]2(C)[C@H]1CC[C@]2(O)C(=O)CO,13.4% (inactive),
O=C(CCNNC(=O)c1ccncc1)NCc1ccccc1,-12.4% (inactive),
NC1=NCC2c3ccccc3Cc3ccccc3N12 (stereo not given),11% (inactive),
C#CCN(C)CCCOc1ccc(Cl)cc1Cl,6.66% (inactive),
C[C@]12CCC(=O)C=C1CC[C@@H]1[C@@H]2CC[C@@]2(C)[C@H]1CC[C@]2(O)C(=O)CO,2.89% (inactive),
CN(C)CC[C@@H](c1ccc(Br)cc1)c1ccccn1,1.08% (inactive),
COc1ccc(CCN(C)CCCC(C#N)(c2cc(OC)c(OC)c(OC)c2)C(C)C)cc1OC (stereo not given),-18.7% (inactive),
CCCOc1ccccc1-c1nc2n[nH]nc2c(=O)[nH]1,-2.47% (inactive),
Cc1cc(C)c(/C=C2\C(=O)Nc3ccccc32)[nH]1,-0.0798% (inactive),
CC(C)NNC(=O)c1ccncc1,18.5% (inactive),
NC(=O)N1c2ccccc2C=Cc2ccccc21,9.1% (inactive),
Cc1nc2ccccn2c(=O)c1CCN1CCC(C(=O)c2ccc(F)cc2)CC1,-16.6% (inactive),

SMILES,"activity change, negative = cytotoxicity",Potency
CC(C)(Oc1ccc(CCNC(=O)c2ccc(Cl)cc2)cc1)C(=O)O,1.15% (inactive),
CCCNC(C)C(=O)Nc1ccccc1C (stereo not given),4.23% (inactive),
CCCN(CCC)C(=O)C(CCC(=O)O)NC(=O)c1ccccc1 (stereo not given),12.1% (inactive),
CCCCNc1c(C(=O)OCC)c(C)nc2c1cnn2CC,-12.3% (inactive),
CN1C[C@H](C(=O)N[C@]2(C)O[C@@]3(O)[C@@H]4CCCN4C(=O)[C@H](Cc4ccccc4)N3C2=O)C[C@@H]2c3cccc4[nH]cc(c34)C[C@H]21,6.43% (inactive),
CN(C)CC/C=C1\c2ccccc2COc2ccccc21,-11.1% (inactive),
CCOC(=O)c1cnc2c(cnn2CC)c1NN=C(C)C,4.83% (inactive),
NC(=O)c1cn(Cc2c(F)cccc2F)nn1,16.7% (inactive),
CN(C)C(=O)Oc1ccc[n+](C)c1,2.99% (inactive),
CC(=O)OCC1=C(C(=O)O)N2C(=O)[C@@H](NC(=O)Cc3cccs3)[C@H]2SC1,3.33% (inactive),
CCCCCCCC/C=C\CCCCCCCC(=O)NCc1ccc(O)c(OC)c1,-22.1% (inactive),
CO[C@@]1(NC(=O)CSCC#N)C(=O)N2C(C(=O)O)=C(CSc3nnnn3C)CS[C@@H]21,-2.57% (inactive),
CCCCOCCOCCOCc1cc2c(cc1CCC)OCO2,,inactive
COCCc1ccc(OCC(O)CNC(C)C)cc1 (stereo not given),-0.155% (inactive),
Cc1ccc(/C(=C\CN2CCCC2)c2ccccn2)cc1,-1.96% (inactive),
CN(C)CCOC(=O)COc1ccc(Cl)cc1,19.4% (inactive),
NCCCNCCSP(=O)(O)O,15.3% [at 9.22 µM] (inactive),
c1cnc(N2CCN(Cc3ccc4c(c3)OCO4)CC2)nc1,4.83% (inactive),
FC(F)(F)c1ccccc1-n1ccnc1,5.32% (inactive),
O=c1[nH]c(=O)n([C@H]2C[C@H](O)[C@@H](CO)O2)cc1Br,-6.57% (inactive),
